25 compounds from PubChem BioAssay AID651956 (Broad Institute, 2012) can be followed below.

Each structure is given as a SMILES string. Measured potencies and affinities stand elsewhere. Inconclusive results are not listed. Activity calls are given as the source filed them.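 How the source made its calls: active means in every test run, a fitted half-maximal concentration for signal decrease at or below twice the highest tested concentration; inconclusive means runs disagree, flat 30 to 70% decrease, or poor fit; inactive means the rest.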

A short description of the experiment: miR-122 activators in hepatoma reporter cells, dose response, cell-based, Huh7 psiCHECK-miR122, Renilla luciferase, cherry-picked (AID 651956).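 Further: Renilla luciferase from a miR-122 sensor reporter so lower signal means miR-122 activation.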

For the compound `CNC(=O)C[C@@H]1CC[C@@H]2[C@@H](COc3ccc(NC(=O)c4ccccc4OC)cc3C(=O)N2C)O1`, the result was inactive.

On to `CN1C(=O)c2cc(NC(=O)c3ccccc3F)ccc2OC[C@H]2O[C@@H](CC(=O)NCc3ccc4c(c3)OCO4)CC[C@@H]21`, for which the compound was called inactive.

Take `O=C(Nc1ccccc1F)N1[C@H](CO)[C@@H]2c3ccccc3NC[C@@H]21`: the compound was called inactive.

Consider `COCC(=O)N(C)C[C@@H]1[C@H](c2ccc(-c3ccccc3)cc2)[C@@H](CO)N1C(C)=O`, for which the outcome was inactive.

Consider `O=C(C1CC1)N(CCN(C(=O)C1CC1)c1ccccc1)c1ccccc1`, for which the compound was called inactive.

Turning to `CNC(=O)C[C@@H]1CC[C@@H]2[C@@H](COc3ccc(NC(=O)c4ccccc4F)cc3C(=O)N2C)O1`, the call was inactive.

Regarding `CCCC(=O)Nc1ccc2c(c1)C(=O)N(C)[C@H]1CC[C@H](CC(=O)NCCN3CCCCC3)O[C@@H]1CO2`, the compound was classed as inactive.

As to `CN(C)CCCNC(=O)C[C@H]1CC[C@H]2[C@H](COc3ccc(NC(=O)c4cccc(F)c4)cc3C(=O)N2C)O1`, the compound was called inactive.

On to `CN1C(=O)c2cc(NC(=O)c3cccs3)ccc2OC[C@H]2O[C@@H](CC(=O)N3CCCCC3)CC[C@H]21`, for which the compound was called inactive.

Turning to `CO[C@H]1CN(C)C(=O)c2cc(NC(=O)C3CC3)ccc2OC[C@H](C)N(CCc2ccccc2)C[C@H]1C`, the outcome was inactive.

Regarding `COc1cc(NC(=O)c2c(F)c(F)c(F)c(F)c2F)c(OC)cc1Cl`, the result was inactive.

On to `COC(=O)c1cc(NS(=O)(=O)c2ccc3c(c2)CCC(=O)N3)cc(C(=O)OC)c1`, for which the outcome was inactive.

For `COc1ccccc1NC(=O)Nc1ccc2c(c1)C(=O)N(C)[C@H]1CC[C@H](CC(=O)Nc3ccc4c(c3)COC4)O[C@@H]1CO2`, the outcome was inactive.

`COc1ccc(-c2nc(NC(=O)CSc3nnc(C)s3)ns2)cc1`: the result was inactive.

`CC#CCCCC(=O)Nc1ccccc1C(=O)O`: the call was inactive.

Take `CC(C)C(=O)Nc1ccc2c(c1)C(=O)N(C)[C@H]1CC[C@H](CC(=O)O)O[C@H]1CO2`: the result was inactive.

For `C/C=C/c1ccc([C@@H]2[C@@H](CO)N[C@@H]2CN(C(=O)C2CCCC2)C(C)C)cc1`, the compound was classed as inactive.

Take `CCCNC(=O)N1[C@H](CNC(C)=O)[C@H](c2ccc(C3=CCCC3)cc2)[C@@H]1CO`: the compound was classed as inactive.

As for `Fc1ccccc1-c1nc(-c2ccncc2)no1`, the call was inactive.

Regarding `c1ccc(-c2nnc3n2CCCC3)cc1`, the outcome was inactive.

For `Cc1ccc(OCC(O)Cn2c(=N)n(Cc3ccccc3)c3ccccc32)cc1` (stereo not given), the compound was called inactive.

Take `COc1ccc(NC(=O)Cn2nnc(C(=O)NCc3ccccc3OC)c2N)cc1Cl`: the outcome was inactive.

On to `Cc1[nH]c(=O)c(C#N)cc1-c1ccccc1`, for which the compound was called inactive.

`OC[C@H]1[C@@H](c2ccccc2)[C@@H](CNCC2CCC2)N1CC1CC1`: the compound was classed as inactive.

Turning to `CNC[C@H]1Oc2cc(C#CC3CCCC3)ccc2S(=O)(=O)N([C@H](C)CO)C[C@H]1C`, the outcome was inactive.
